# Measured values published in PubChem BioAssay.
# Active and inactive are the calls of the source.
# Tests used:
# [1] = optical density shifts of acrAB sulA E. coli – strain DRC41, OD650, 48 h, E. coli filamentation inducer project, primary screen (AID 1152); conditions: higher = more signal, called active from +8 up or from −8 down;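 also: E. coli MC1000 strain DRC41 lacking acrAB efflux pump and sulA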
# [2] = probe aLefty1 binding on compound microarray – biochemical, small-molecule microarray, 635/667 nm fluorescence, primary screen (AID 1153); conditions: higher = more signal;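 also: score merges spot fluorescence with signal-to-noise ratio from the scanned slide images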
# [3] = plasmodial surface anion channel blockers, osmotic lysis – cell-based, P. falciparum Indochina, OD700, 1 h, primary screen (AID 1154); conditions: P. falciparum Indochina infected RBC osmotic lysis, higher = more signal, called active from +8 up or from −8 down
# [4] = plasmodial surface anion channel blockers, osmotic lysis – cell-based, P. falciparum Indochina, OD700, 2 h, primary screen (AID 1155);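 also: lysis reports solute entry through the parasite surface anion channel PSAC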; conditions: P. falciparum Indochina infected erythrocytes, higher = more signal, called active from +8 up or from −8 down
# [5] = changes in parasitized red cell lysis, either direction – P. falciparum Indochina, OD700, 3 h, PSAC antagonist project, primary screen (AID 1156); conditions: P. falciparum-infected erythrocytes, osmotic lysis, higher = more signal, called active from +8 up or from −8 down
# [6] = plasmodial surface anion channel blockers, osmotic lysis – cell-based, P. falciparum Indochina, OD700, 18 h, primary screen (AID 1157); conditions: P. falciparum Indochina infected erythrocytes, osmotic lysis OD700, 18 h; higher = more signal, called active from +8 up or from −8 down
# [7] = S6 kinase pathway phospho-S6 level changes – cell-based, A549, cytoblot, luminescence, serum-stimulated, primary screen (AID 1158); conditions: 5 h, higher = more signal;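 also: serum-stimulated A549 lung adenocarcinoma cells; signal is phosphorylated S6 detected by cytoblot immunostaining with HRP secondary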
# [8] = target: NADPH oxidase 2 (Homo sapiens) (UniProt P04839); assay: compounds shifting NOX2 Amplex Red fluorescence – cell-based, HEK293-NOX2, PMA-stimulated, NOX inhibitor project, primary screen (AID 1159); conditions: 45 min, higher = more signal, called active from +8 up or from −8 down; also: test concentration not given here
# [9] = target: NADPH oxidase 4 (Homo sapiens) (UniProt Q9NPH5); assay: compounds shifting NOX4 Amplex Red fluorescence – cell-based, HEK293-NOX4, tetracycline-induced, NOX inhibitor project, primary screen (AID 1160); conditions: HEK293-NOX4, Amplex Red H2O2 fluorescence, 45 min; higher = more signal, called active from +8 up or from −8 down
# [10] = target: NADPH oxidase 5 (Homo sapiens) (UniProt Q96PH1); assay: compounds shifting NOX5 Amplex Red fluorescence – cell-based, HEK293-NOX5, NOX inhibitor project, primary screen (AID 1161); conditions: HEK293-NOX5, ionomycin, 45 min, higher = more signal
# Sequence of NADPH oxidase 5 (Homo sapiens) (Q96PH1 whole entry, looked up): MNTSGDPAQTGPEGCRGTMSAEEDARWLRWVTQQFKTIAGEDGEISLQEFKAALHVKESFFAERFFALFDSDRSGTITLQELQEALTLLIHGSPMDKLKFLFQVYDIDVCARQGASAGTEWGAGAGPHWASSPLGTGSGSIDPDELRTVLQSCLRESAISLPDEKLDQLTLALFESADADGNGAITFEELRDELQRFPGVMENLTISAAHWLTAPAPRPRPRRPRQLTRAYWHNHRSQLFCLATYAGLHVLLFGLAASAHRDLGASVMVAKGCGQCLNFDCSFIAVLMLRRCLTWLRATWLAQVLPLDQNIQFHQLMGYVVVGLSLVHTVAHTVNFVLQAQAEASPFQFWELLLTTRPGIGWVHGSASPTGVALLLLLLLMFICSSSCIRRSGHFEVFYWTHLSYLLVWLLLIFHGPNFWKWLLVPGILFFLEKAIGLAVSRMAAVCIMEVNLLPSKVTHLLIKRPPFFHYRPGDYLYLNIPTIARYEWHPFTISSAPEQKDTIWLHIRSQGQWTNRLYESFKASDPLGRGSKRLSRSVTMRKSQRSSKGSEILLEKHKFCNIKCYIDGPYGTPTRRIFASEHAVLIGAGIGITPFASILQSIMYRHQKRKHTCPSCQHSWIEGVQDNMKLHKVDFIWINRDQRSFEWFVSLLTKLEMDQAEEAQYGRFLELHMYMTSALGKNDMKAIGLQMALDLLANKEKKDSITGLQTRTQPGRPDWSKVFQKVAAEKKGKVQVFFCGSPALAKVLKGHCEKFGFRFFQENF
# Sequence of NADPH oxidase 4 (Homo sapiens) (Q9NPH5 whole entry, looked up): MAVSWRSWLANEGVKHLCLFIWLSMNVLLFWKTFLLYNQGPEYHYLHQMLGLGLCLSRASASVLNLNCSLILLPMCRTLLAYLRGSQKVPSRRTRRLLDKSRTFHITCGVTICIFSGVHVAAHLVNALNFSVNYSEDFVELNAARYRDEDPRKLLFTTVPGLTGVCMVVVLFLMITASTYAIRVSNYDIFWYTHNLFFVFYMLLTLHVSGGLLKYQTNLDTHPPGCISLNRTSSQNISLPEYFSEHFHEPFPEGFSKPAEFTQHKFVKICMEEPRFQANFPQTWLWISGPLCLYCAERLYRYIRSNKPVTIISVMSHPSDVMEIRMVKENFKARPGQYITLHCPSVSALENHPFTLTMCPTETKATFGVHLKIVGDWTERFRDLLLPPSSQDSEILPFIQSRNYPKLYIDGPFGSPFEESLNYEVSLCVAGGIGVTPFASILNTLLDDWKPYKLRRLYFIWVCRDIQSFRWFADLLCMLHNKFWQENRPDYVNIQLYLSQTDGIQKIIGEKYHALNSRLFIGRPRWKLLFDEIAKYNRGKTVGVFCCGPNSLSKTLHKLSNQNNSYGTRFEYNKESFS
# Sequence of NADPH oxidase 2 (Homo sapiens) (P04839 whole entry, looked up): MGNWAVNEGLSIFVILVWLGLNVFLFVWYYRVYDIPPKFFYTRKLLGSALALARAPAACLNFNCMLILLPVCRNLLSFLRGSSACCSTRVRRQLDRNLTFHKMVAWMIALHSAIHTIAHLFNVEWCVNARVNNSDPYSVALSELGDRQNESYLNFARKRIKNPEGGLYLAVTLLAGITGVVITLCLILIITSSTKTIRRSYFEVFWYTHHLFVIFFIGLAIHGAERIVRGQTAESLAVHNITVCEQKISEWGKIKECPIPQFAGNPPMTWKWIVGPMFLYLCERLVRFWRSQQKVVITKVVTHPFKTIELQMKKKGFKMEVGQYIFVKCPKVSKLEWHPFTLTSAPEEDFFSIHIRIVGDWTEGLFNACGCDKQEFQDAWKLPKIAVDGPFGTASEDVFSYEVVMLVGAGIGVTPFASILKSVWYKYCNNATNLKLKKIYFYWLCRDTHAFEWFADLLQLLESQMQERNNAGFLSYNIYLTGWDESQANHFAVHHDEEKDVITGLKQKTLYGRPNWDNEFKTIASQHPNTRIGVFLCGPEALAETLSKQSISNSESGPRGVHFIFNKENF
Structure (SMILES),z-score [1],composite z-score [2],z-score [3],z-score [4],z-score [5],z-score [6],z-score [7],z-score [8],z-score [9],z-score [10]
CCCC#C[Si](O[C@H](CC)c1cn([C@H](C)c2ccccc2)nn1)(C(C)C)C(C)C,2.53 (inactive),0.28,1.01 (inactive),1.05 (inactive),-0.302 (inactive),0.357 (inactive),0.364,0.177 (inactive),0.00728 (inactive),0.7
CCOC(=O)[C@@H]1CCCCN1C(=O)C(=O)OC,-0.446 (inactive),-0.0515,-1.11 (inactive),-0.164 (inactive),-0.306 (inactive),-0.262 (inactive),-0.523,0.296 (inactive),-0.28 (inactive),0.153
CCCCN1CC=CC23O[C@@H]4/C=C\CCCOC(=O)C4[C@H]2C(=O)N(CCO)[C@@H]3C1=O (stereo not given in full),1.18 (inactive),-0.297,0.978 (inactive),1.05 (inactive),0.504 (inactive),0.628 (inactive),-0.246,1.28 (inactive),0.314 (inactive),1.5
C=CCOC(=O)[C@@]1(Cc2ccccc2)C[C@H]2CO[C@H](c3ccc(OC)cc3)N2C1=O,-0.0282 (inactive),-0.338,1.36 (inactive),0.522 (inactive),-0.256 (inactive),0.0894 (inactive),-0.673,0.826 (inactive),-0.213 (inactive),-1.93
CCCN1C(=O)[C@]2(Cc3ccccc31)N=C(c1ccc(OCCCO)cc1)O[C@@H]2c1ccccc1,-0.753 (inactive),0.643,30.9 (active),25.5 (active),3.13 (inactive),2.19 (inactive),0.117,-3 (inactive),-0.843 (inactive),-1.8
COC(=O)[C@@]1(Cc2ccc(OC)cc2)[C@H]2c3cc(C(=O)N(C)C)n(Cc4ccc(C)o4)c3C[C@H]2CN1C(=O)c1ccccc1,-0.155 (inactive),0.346,4.12 (inactive),0.057 (inactive),1.3 (inactive),0.594 (inactive),1.5,-0.351 (inactive),-0.0809 (inactive),-3.41
CCC1=C2CN(Cc3ccccc3)[C@@H](C(=O)Cc3ccccc3)C2C=CCC1 (stereo not given in full),0.806 (inactive),-0.0984,0.26 (inactive),-1.13 (inactive),0.564 (inactive),-2 (inactive),0.492,-1.12 (inactive),-1.42 (inactive),-0.123
CO[C@H]1O[C@H](CO)[C@@H](OC(=O)Nc2ccc(Br)cc2)[C@@H]2OC(=O)[C@@H](Cc3ccccc3)C/C=C/C[C@H](Cc3ccccc3)C(=O)O[C@@H]12,0.931 (inactive),0.057,3.36 (inactive),0.956 (inactive),-1.12 (inactive),1.35 (inactive),0.311,0.647 (inactive),0.263 (inactive),0.0979
COC(=O)[C@@H]1N=C(c2ccc(OCCCO)cc2)O[C@@H]1c1ccccc1,0.813 (inactive),-0.717,24.5 (active),12.5 (active),-1.03 (inactive),0.82 (inactive),0.264,-0.499 (inactive),1.02 (inactive),-0.273
CN(C)C(=O)[C@@]1(Cc2ccccc2)N=C(c2ccc(OCCCO)cc2)O[C@H]1c1ccccc1,0.756 (inactive),-0.0171,14.9 (active),2.63 (inactive),1.4 (inactive),1.33 (inactive),-0.39,-0.896 (inactive),0.068 (inactive),-1.7
CCOC(=O)C[C@H]1[C@H](OC(=O)c2ccc(C(=O)c3ccccc3)cc2)[C@@H](NC(=O)c2ccc3ccccc3n2)c2cc(OCCCO)ccc2N1C(=O)Cc1ccc(OC)cc1,-1.61 (inactive),0.0782,-0.17 (inactive),0.313 (inactive),1.57 (inactive),0.802 (inactive),0.793,-1.71 (inactive),-0.298 (inactive),-0.856
C=C[C@H]1C(C(=O)OCC)=CC[C@@H](c2ccccc2)N1S(=O)(=O)c1ccc(C)cc1,-1.11 (inactive),0.457,7.17 (inactive),1.56 (inactive),0.43 (inactive),0.509 (inactive),-0.518,0.09 (inactive),-0.613 (inactive),0.14
